SW480 rereplic: A quantitative high throughput screen for small molecules that induce DNA re-replication in SW480 colon adenocarcinoma cells. SW480 DNA re-replication, Hoechst DNA content imaging, 48 h. Potency, µM (highest dose often 46.1 µM), inactives show at the highest dose re-replication activation, usual class: activators. hit rate 1.8% among 340,000. AID 624297, 2012; also: % of control where 0% means no effect; nearly all actives have a fitted effect of over 55% in size
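Treated cells incubate 48 hr (37 C, 5% CO2), are stained 40 min with Hoechst, and nuclear fluorescence is enumerated; a rise in nuclei with high DNA signal marks re-replication.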
KB-3-1 tox: qHTS assay for MDR1-selective chemotherapeutics: Primary screen using the parental adenocarcinoma cell KB-3-1. Potency, µM (top dose mostly 46.1 µM), usual class: cytotoxic. KB-3-1 viability, CellTiter-Glo ATP luminescence, 72 h. hit rate 1.4% among 400,000; also: % is scaled to controls: 0 for no effect and ±100 for the full control effect; nearly all actives have a fitted effect of over 60% in size
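Viability of parental KB-3-1 cells, measured by CellTiter-Glo luminescence, followed a 72 h incubation at 37 °C with pinned compounds in phenol-red-free DMEM containing 10% FBS.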
KB-V1 cytotox: qHTS assay for MDR1-selective chemotherapeutics: Primary screen using the drug-selected MDR subline cells KB-V1. KB-V1 MDR cells viability, CellTiter-Glo, 72 h. Potency, µM (titrated, usually from 46.1 µM), most hits filed as cytotoxic. hit rate 3.4% among 400,000; also: % is scaled to controls: 0 for no effect and ±100 for the full control effect; nearly all actives have a fitted effect of over 60% in size
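Luminescent ATP read-out (CellTiter-Glo, 10 min) measures survival of drug-selected KB-V1 MDR cells after 72 h, 37 degrees C compound exposure. Medium: phenol-red-free DMEM, 10% FBS. Values from fitted concentration-response curves.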
PTAP TSG101 blk: qHTS Assay for Iinhibitors of HIV-1 Budding by Blocking the Interaction of PTAP/TSG101 | Tumor susceptibility gene 101 protein (Homo sapiens), Q99816 | Fluorescence polarization, FITC-PTAP peptide / Tsg101 binding | Potency, µM (highest dose often 115 µM), for inactives: at the top dose activity change, negative = inhibition, actives largely listed as inhibitors | 340,000 tested, under 10 active | AID 493005, 2010; active = well fitted inhibition curve with a large enough effect in the main read-out, with a control signal flat, not every such curve was filed as active; inconclusive = small, poorly fitted or top-dose-only effect, or effect the other way, or a change in a side signal; inactive = no such curve, though single readings can be large or run the other way; also: % of control where 0% means no effect
Target sequence (Q99816 whole entry, looked up): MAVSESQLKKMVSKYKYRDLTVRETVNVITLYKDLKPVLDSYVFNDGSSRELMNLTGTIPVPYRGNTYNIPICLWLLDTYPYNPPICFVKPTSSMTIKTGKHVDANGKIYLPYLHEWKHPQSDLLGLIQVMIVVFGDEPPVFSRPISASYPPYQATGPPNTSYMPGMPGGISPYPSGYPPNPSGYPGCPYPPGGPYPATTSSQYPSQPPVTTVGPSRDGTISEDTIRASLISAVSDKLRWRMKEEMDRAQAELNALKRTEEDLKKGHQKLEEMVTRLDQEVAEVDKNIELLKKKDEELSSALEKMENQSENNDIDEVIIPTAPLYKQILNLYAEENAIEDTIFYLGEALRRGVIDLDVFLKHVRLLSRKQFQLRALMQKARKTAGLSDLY
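FP read-out: FITC-PTAP peptide, 50 nM final, binding Tsg101 binding domain, 10 uM final; 20 min, r.t.; 10 mM HEPES pH 7.5, 0.15 M NaCl, 0.01% Tween 20, 3 mM EDTA, 0.1 mM TCEP.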
MCF10A rerep: A quantitative high throughput screen for small molecules that induce DNA re-replication in MCF 10a normal breast cells; MCF 10A DNA re-replication, Hoechst nuclear intensity, 48 h; Potency, µM (top dose mostly 46.1 µM), inactives show at the highest dose activity, positive = re-replication, most hits filed as activators; hit rate 2.9% among 350,000; AID 624296, 2012; also: % of control where 0% means no effect; nearly all actives have a fitted effect of over 50% in size
PINK1 modulator: A Quantitative High throughput Screen to Identify Chemical Modulators of PINK1 Expression; hit rate 0.2% among 410,000; PINK1 immunofluorescence, high-content cytometry, 24 h; Potency, µM (doses to about 76.6 µM), for inactives: at the top dose activation (PINK1 increase), hits mostly activators; active = well fitted activation curve with a large enough effect; inconclusive = small, poorly fitted or top-dose-only effect; cell line not stated here; also: % of control where 0% means no effect; nearly all actives have a fitted effect of over 65% in size
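Cells are seeded, rested 12 hours, then given compound at five concentrations or DMSO for 24 hours. After fixation, blocking and antibody staining, PINK1 amount and mitochondrial localization are scored; CCCP serves as control.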
* = called active by the depositor; i = inactive; u = inconclusive; x = not tested or not shown; [ ] = remark or other dose. Shown are actives, neighbours in structure and some others; about 6.8% of the full set was active somewhere. Unless noted, calls follow the shape of the dose curve; as a rule, active = well fitted curve in the direction sought with a large enough effect; inconclusive = small, poorly fitted or top-dose-only effect, or another doubt; inactive = no such curve, though single readings can be large; an effect the other way counts as inactive or inconclusive. Potency is read from the fitted curve at half-maximal effect.

SMILES	SW480 rereplic	KB-3-1 tox	KB-V1 cytotox	PTAP TSG101 blk	MCF10A rerep	PINK1 modulator
Cc1ccc(NS(=O)(=O)c2ccc3nc(-c4ccccc4)[nH]c3c2)cc1Cl	x	u	i	x	x	23%
Cc1nc(SCC(=O)Nc2ccccc2F)[nH]c(=O)c1Cc1ccccc1	x	x	x	x	x	0%
COC(=O)/C(=C\c1ccc(O)cc1)c1nc2ccccc2[nH]1	2.6µM*	i	i	-2%	16µM*	0%
COc1ccc(/C=C/C(=O)c2ccc3c(c2)OCCO3)cc1[N+](=O)[O-]	12µM*	u	i	-4%	3.7µM*	-1%
CCc1cccc2[nH]c3cc([N+](=O)[O-])ccc3c12	7%	u	13µM*	-14%	26%	2%
CCOc1ccc(C2Nc3cccc4cccc(c34)N2)cc1OC	-7%[9.22 µM]	i	i	-1%	-4%	1%
Cc1cc(NC(=O)CSc2nccn2-c2cccc(F)c2)no1	1%	i	16µM*	-6%	0%	-4%
CCOC(=O)C1(S(=O)(=O)c2ccc(Cl)cc2)CCN(Cc2ccc(C)cc2)CC1	13%	u	21µM*	-4%	u	5%[38.3 µM]
CC(C)c1cc(C(=O)N2CCCC(CCC(=O)NCc3ccccc3F)C2)n(C)n1 (stereo not given)	-3%	u	9.2µM*	-4%	-2%	2%
O=C(O)c1cc(Cl)ccc1-c1ccc(/C=C/c2cc(C(F)(F)F)[nH]c(=O)n2)o1	u	i	u	u	18µM*	4%
COCCCNC(=O)c1cc(Sc2ccc(F)cc2)nc2ccccc12	-8%	i	u	0%	0%	0%
COc1cccc(-c2ncn(CCc3ccccc3OC)c2C(C)C)c1	x	u	12µM*	x	x	u
Cc1cccc(NC(=O)c2sc3nc(-c4ccc(F)cc4)cn3c2C)n1	-5%	i	u	4%	11%	20%
O=c1c2ccccc2nc(/C=C/c2ccc([N+](=O)[O-])o2)n1CCCO	4.5µM*	5.8µM*	u	-3%	4.5µM*	11%
O=C1c2cccc3cccc(c23)C(=O)C1(O)O	u	i	i	-3%	21µM*	4%
COc1ccc(NC(=O)CSc2nc3nc(C)c(Cc4ccccc4Cl)c(C)n3n2)cc1OC	x	i	i	x	x	-1%
COc1ccccc1C1CN(CCNC(=O)c2sccc2Cl)Cc2ccccc2O1 (stereo not given)	x	x	x	x	x	0%
COc1ccc(OC)c(CNS(=O)(=O)c2ccc3c(c2)CCCN3C(C)=O)c1	x	i	i	x	x	-2%
CC(C)c1ccc(NC(=O)Cn2c(=O)n(Cc3nc(-c4ccccc4)no3)c(=O)c3cc4c(cc32)OCO4)cc1	x	i	i	x	x	3%
Cc1ccc(S(=O)(=O)N2CCCC2)cc1S(=O)(=O)N1CCCC1	-17%	i	u	-7%	-1%	1%
O=C1CC(SC(=Nc2ccccc2)Nc2ccccc2)C(=O)N1c1ccc(Cl)c(Cl)c1 (stereo not given)	u	u	16µM*	-1%	u	u
CCN1CCC(O)(/C=C/c2ccc(C(C)C)cc2)C(C(=O)/C=C/c2ccc(C(C)C)cc2)C1 (stereo not given)	u	u	u	-2%	12µM*	-2%
O=C(NCc1cccs1)C(=O)NCC1OCCCN1S(=O)(=O)c1cccs1 (stereo not given)	-2%	i	i	-1%	-12%	0%
O=c1c(-c2ccc(F)cc2)nc2cnc(Nc3ccccc3)nc2n1C[C@H]1CCCO1	x	x	x	x	x	3%
CCc1ccc(C2CC(=O)c3c([nH]c(C(=O)OCC4CCCCC4)c3C)C2)cc1 (stereo not given)	x	i	i	x	x	0%
SMILES	SW480 rereplic	KB-3-1 tox	KB-V1 cytotox	PTAP TSG101 blk	MCF10A rerep	PINK1 modulator
COc1ccc(CNC(=O)c2cc3c(=O)n(Cc4cccs4)ccc3nc2C)cc1	x	18µM*	i	x	x	-1%
Cn1nnc2c(NCc3ccc(Cl)cc3)ncnc21	x	x	x	x	x	29%
O=C(NCc1ccc(Cl)cc1)C1CCN(c2ncnc3c2nc2n3CCCCC2)CC1	x	x	x	x	x	0%
CCNc1ccc(S(=O)(=O)NCCN(C)C)cc1[N+](=O)[O-]	5%	i	i	-2%	-2%	0%
COc1cccc(C(=O)N(Cc2cc3ccc(C)cc3nc2N(C)C)C2CC2)c1OC	x	x	x	x	x	2%
Cn1cccc1Cc1nnc(SCC(=O)Nc2ccc(F)cc2)n1-c1ccc(F)cc1	21%	i	i	-2%	-1%	0%
CCc1nnc(NC(=O)C2CCCN(c3nc4ccccc4s3)C2)s1 (stereo not given)	2%	i	15µM*	-8%	3%	3%[38.3 µM]
CCc1nnc(NS(=O)(=O)c2ccc(NC(=S)NC(=O)c3ccc(OC)cc3)cc2)s1	-42%	i	u	-2%	0%	-2%
COc1cccc(/C=N/n2c(=S)n(C)c3cc(C)c(C)cc32)c1OC	-4%	i	16µM*	-5%	6%	8%
Cc1ccc(NC(=S)N(CCN(C)C)Cc2cc3cc(C)ccc3[nH]c2=O)cc1	-4%	i	23µM*	-2%	8%	4%
Cc1ccc2nc(COc3ccccc3NC(=O)c3ccccc3F)cc(=O)n2c1	x	i	i	x	x	0%
Cc1ccc(S(=O)(=O)Nc2cccnc2)cc1	0%	i	i	-3%	5%	0%
Oc1cccc(/C=N/NC(=S)Nc2cccnc2)c1O	u	10µM*	i	-1%	u	3%
CCOc1ccc(/C=C/C(O)=C2/C(=O)NC3(C)CC2c2ccccc2O3)cc1OC (stereo not given)	9.2µM*	u	u	0%	8.2µM*	0%
CC1CC(=O)c2c(cc3c(-c4c(O)cc(O)c5c(O)c6c(cc45)OC(C)CC6=O)c(O)cc(O)c3c2O)O1 (stereo not given)	6.5µM*	u	u	u	u	2%
COC(=O)c1sc(N2C(=O)C(O)=C(C(=O)c3ccc(C)o3)C2c2cccs2)nc1C (stereo not given)	u	i	u	-3%	18µM*	1%
CCCc1c(-c2cccc(Cl)c2)ncn1Cc1ccccc1OC	x	u	16µM*	x	x	u
CC(C)(C)CC(=O)Nc1cc(S(=O)(=O)N2CCCCCC2)ccc1Cl	u	i	18µM*	0%	u	-1%
COc1ccc(O)c(/C=N/NC(=O)CCC(=O)Nc2cccc(C)c2)c1	5.8µM*	i	u	-9%	u	1%
CN(C(=O)CSc1nc(N)c2c3c(sc2n1)CSC(C)(C)C3)c1ccccc1	1%	i	i	-4%	8.2µM*	6%
